Screening data as filed in PubChem BioAssay.
In the library only some 31% were active in any assay of this set; here they are far more common.
CYP2C9 inh = blocks human cytochrome P450 2C9. P11712. CYP2C9 Supersomes, luciferin-H conversion, luminescence. inhibition, % at 5 µM. 20% of 96,000 active;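 active = blocking of liver enzyme CYP2C9 beyond about 50% at 5 µM, limit read from the data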
CYP2C19 act = activators of human cytochrome P450 2C19 | P33261 | recombinant CYP2C19, luciferin-H EGE luminescence; stronger effect = higher value; 0 = fully inhibited enzyme, 1 = untreated enzyme | activation factor at 5 µM | 96,000 tested, under 10 active;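 active = activation factor of at least 2 at 5 µM in the primary screen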;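 note: 0 = wells with 2.5 mM tranylcypromine and 1 = vehicle-only wells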
Target sequence (P33261 whole entry, looked up): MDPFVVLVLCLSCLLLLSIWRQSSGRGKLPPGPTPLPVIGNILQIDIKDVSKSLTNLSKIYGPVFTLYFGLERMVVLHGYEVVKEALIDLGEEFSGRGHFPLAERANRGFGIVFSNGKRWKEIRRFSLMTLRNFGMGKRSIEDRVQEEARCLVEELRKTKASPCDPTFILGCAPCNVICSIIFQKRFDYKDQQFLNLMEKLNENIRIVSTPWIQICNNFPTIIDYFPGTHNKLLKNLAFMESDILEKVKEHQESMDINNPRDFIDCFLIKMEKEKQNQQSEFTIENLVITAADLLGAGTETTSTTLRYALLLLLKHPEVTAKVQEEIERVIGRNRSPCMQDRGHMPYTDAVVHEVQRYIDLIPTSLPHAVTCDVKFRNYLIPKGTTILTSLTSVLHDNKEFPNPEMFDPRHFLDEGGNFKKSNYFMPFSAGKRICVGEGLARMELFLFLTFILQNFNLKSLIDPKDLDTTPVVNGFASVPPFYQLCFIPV
CYP2C19 inhib = human CYP2C19 inhibition; AID 778; P33261; CYP2C19 Supersomes, luciferin-H EGE luminescence, 30 min; 21% of 96,000 active; inhibition, % at 5 µM;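 active = CYP2C19 inhibition above a set limit at 5 µM in the primary screen, cut at about 50% in these data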;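 note: plate controls were negative control wells for no effect and 2.5 mM tranylcypromine positive control for full effect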
CYP2C9 activ = increases human cytochrome P450 2C9 activity; P11712; recombinant CYP2C9, luciferin-H conversion, luminescence; stronger effect = higher value; factor 1 = untreated enzyme, 0 = blocked; activation factor at 5 µM; 1.4% of 96,000 active;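 active = activation factor of 2 or more for CYP2C9 at a 5 µM dose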;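 note: 0 = sulfaphenazole-blocked wells and 1 = vehicle-only wells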
PLAP act = human PLAP activation. P05187. purified PLAP enzyme, luminescent substrate read-out; stronger effect = higher value. activation fold at 20 µM. 1.2% of 96,000 active. AID 696; in the data active = activation fold above about 2
* hit, by the source's call.

SMILES	CYP2C9 inh	CYP2C19 act	CYP2C19 inhib	CYP2C9 activ	PLAP act
CCn1c(SCC(=O)NCC(=O)Nc2ccc(F)cc2)nnc1-c1cccs1	93*	0.7	31	0.1	1
O=c1[nH]c2ccccc2n1CCC1CCCCC1	56*	0.1	93*	0.4	1.3
CC(=O)NCCCc1nc2ccccc2n1Cc1ccc(C)cc1	49	0.8	22	0.5	1.6
Cc1c(NC(=O)CSc2nc3ccc(Cl)cc3[nH]2)c(=O)n(-c2ccccc2)n1C	24	1	3	0.8	2*
CCOC(=O)c1oc2ccccc2c1CN1CCN(C(=O)c2ccccc2)CC1	46	0.6	43	0.5	1.4
Cn1c(=O)n(CCc2ccccc2)c(=O)c2c1nc1n2CCN1Cc1ccco1	35	0.8	22	0.6	0.9
CC(C)C(C)(C#N)NC(=O)CSc1nnc(C(F)(F)F)n1C (centres undefined)	5	1	4	0.9	1
CCOc1cc(/C=N/NC(=O)c2cc(C)[nH]n2)ccc1OC(=O)c1ccc([N+](=O)[O-])cc1	39	0.9	6	0.6	1.1
CC(C)(C)n1[nH]c2c3c(ccc2c1=O)C(=O)c1ccccc1C3=O	43	0.7	30	0.6	1.1
CC(=O)NC(CC(=O)NCC(c1ccco1)N(C)C)c1ccccc1 (centres undefined)	-2	0.8	22	1	1.3
CC(=O)Nc1cc(C(=O)OC(C(=O)c2ccccc2)c2ccccc2)ccc1C (centres undefined)	60*	0.4	59*	0.4	1.5
CC(=O)c1ccc(N2CCC(c3cc(-c4ccc(Cl)cc4Cl)n[nH]3)CC2)c([N+](=O)[O-])c1	59*	0.5	51*	0.4	1.1
O=C(Nc1ccc2c(c1)OCCO2)c1cccc(S(=O)(=O)N2CCCCC2)c1	63*	0.6	41	0.4	0.8
CCCCOc1cccc(C2(C(=O)O)CCCC2)c1	33	0.7	29	0.7	1
CCCCn1c(NC(=O)c2ccc(Br)o2)c(S(=O)(=O)c2ccccc2)c2nc3ccccc3nc21	83*	0.9	9	0.2	1.6
Cc1nn(Cc2ccccc2)c(C)c1C(=O)OCC(=O)c1cc(C)n(CC(F)(F)F)c1C	10	0.5	53*	0.9	1.6
CCOC(=O)c1ccc(NC(=O)COc2ccc(S(=O)(=O)NC(C)CC)cc2)cc1 (centres undefined)	34	0.8	22	0.7	1
CCOc1ccc(C2C(C(=O)OC)=C(C)N=C3SCCC(=O)N32)cc1OCC (centres undefined)	26	0.9	12	0.7	1.4
Cc1ccc(C(=O)OCC(=O)Nc2ccccc2C(F)(F)F)cc1S(=O)(=O)N1CCOCC1	32	0.8	18	0.7	0.9
Cc1cc(NS(=O)(=O)c2ccc(-c3ccccc3)cc2)no1	88*	0.9	13	0.1	1.3
Cc1csc(SCC(=O)Nc2c(C)n(C)n(-c3ccccc3)c2=O)n1	1	1	1	1	1.1
CC(C)C(=O)NC(=S)Nc1ccccc1C(F)(F)F	63*	0.3	73*	0.4	0.9
CC(Sc1nnc(C(C)N(C)C)n1-c1ccc(Cl)cc1)C(=O)Nc1ccc2c(c1)OCO2 (centres undefined)	6	0.9	15	0.9	1.4
COc1ccc(-n2c(SCC(=O)Nc3nccs3)nc3c(c2=O)SCC3)cc1	1	1	4	1	1
Cc1ccc(C(C(=O)NC2CCCC2)N(C(=O)Cc2cccs2)c2ccc(C)c(C)c2)o1 (centres undefined)	-5	0.9	10	1	1.1
SMILES	CYP2C9 inh	CYP2C19 act	CYP2C19 inhib	CYP2C9 activ	PLAP act
CCc1nc(N)c(C#N)c(-c2ccccc2OC)c1C	-4	0.3	70*	1	1
Cn1c(=O)c2c(nc(N3CCOCC3)n2CCCNC2=NCCCCC2)n(C)c1=O	-7	1.1	-10	1.1	0.8
CC1(C)OC(=O)C2(Cc3ccccc3N3CCCCC32)C(=O)O1 (centres undefined)	13	0.4	61*	0.9	1
O=C(/C=C/c1cccc(Cl)c1)c1nc2ccccc2[nH]1	1	0.6	44	1	1.1
Cc1[nH][nH]c(=O)c1C(c1ccc(-c2ccc(Cl)cc2Cl)o1)c1c(C)[nH][nH]c1=O	48	0.3	74*	0.5	2.7*
CC1(C)CC(=O)C(Sc2nnc(-c3ccc(O)cc3)n2CC2CCCO2)C(=O)C1 (centres undefined)	1	0.9	6	1	0.9
Cc1cc(NCCCN2CCOCC2)n2ncc(-c3ccccc3)c2n1	88*	0.6	41	0.1	0.1
CCOc1ccc2nc(NC(=O)C3CCCN(S(=O)(=O)c4cccs4)C3)sc2c1 (centres undefined)	60*	0.5	50*	0.4	0.9
Cc1c(NC(=O)c2ccccc2N(C)S(=O)(=O)c2ccccc2)c(=O)n(-c2ccccc2)n1C	46	0.8	24	0.5	1.1
Cc1nc(NCc2ccccc2)[nH]c(=O)c1CCC(C)C	23	0.5	46	0.8	0.9
COc1cccc(/C=N/NC(=O)CO/N=C(\C)c2cccs2)c1OC	5	0.7	28	0.9	1.1
O=C(Nc1cccc(C(F)(F)F)c1)C1CCCN1S(=O)(=O)c1cccc2cccnc12 (centres undefined)	48	0.5	47	0.5	1.4
O=C1c2ccccc2S(=O)(=O)N1CCOc1ccccc1	50	0	98*	0.5	0.7
CCNC(=O)CSc1nnc(-c2ccccc2)n1-c1ccc(OCC)cc1	60*	0.7	29	0.4	1.3
Cc1cc(N2CCC(C(N)=O)CC2)nc(-c2ccccc2)n1	53*	1.1	-6	0.5	1
CC(C)(CN=C1NS(=O)(=O)c2ccccc21)CNC(=O)CN1C(=O)c2ccccc2C1=O	46	0.8	22	0.5	1
O=C(CC1NCCNC1=O)OCCCc1ccccc1 (centres undefined)	-13	0.9	13	1.1	0.9
CS(=O)(=O)N(CC(=O)N1CCc2ccccc2C1)c1ccc2c(c1)OCO2	24	0.1	88*	0.8	1.7
CCCSc1nnc(-c2cccc(S(=O)(=O)N(C)C)c2)n1-c1cc(OC)ccc1OC	86*	0.2	77*	0.1	1.5
CCC1C(=O)N=C(SCC(=O)Nc2ccc(C(=O)OC)cc2)NC1=O (centres undefined)	11	0.9	11	0.9	1.2
Clc1cccc(Cl)c1CO/N=C/c1c(-c2ccccc2)nc2n1CCS2	73*	1	4	0.3	1.1
Cc1ccc(C(=O)OCc2cc3ccccc3[nH]c2=O)cc1	19	0.9	14	0.8	0.8
COC(=O)C1=NN(N=O)C2(CC(=O)N(c3cc(C)cc(C)c3)C2=O)C1 (centres undefined)	11	0.9	6	0.9	1.3
N=C1C(c2ccccc2)=C(O)C2CCc3ccccc3N12 (centres undefined)	-18	1.2	-20	1.2	0.9
COc1cc(NC(=O)c2cccc3c2C(=O)N(Cc2cccnc2)C3)cc(OC)c1OC	69*	0.5	48	0.3	1.4
SMILES	CYP2C9 inh	CYP2C19 act	CYP2C19 inhib	CYP2C9 activ	PLAP act
O=C(Cc1cccs1)Nc1ccc(-c2nc3ccccc3[nH]2)cc1	-1	1	3	1	0.9
CN1CCN(C2=C(Cl)C(=O)N(c3cccc(Cl)c3)C2=O)CC1	11	0.8	15	0.9	1.2
Clc1ccc(Br)cc1-c1nc(-c2ccncc2)no1	50*	0.1	89*	0.5	0.9
CCOC(=O)CN1C(=O)CSc2ccccc21	-5	0.9	9	1.1	0.9
CCn1c(COc2ccc(Cl)cc2)nnc1SCC(=O)Nc1ccc2c(c1)OCO2	19	0.9	6	0.8	0.9
CC(=O)OCC(OC(C)=O)C(OC(C)=O)C(OC(C)=O)C(=O)Nc1ccc(C)cc1 (centres undefined)	0	0.9	13	1	1.3
CCn1cnc2c1c(=O)n(Cc1csc(-c3ccccc3)n1)c(=O)n2Cc1ccccc1	89*	0.1	86*	0.1	1.5
O=C(CCCCCNc1nc(=S)[nH]c2ccccc12)N1CCN(c2ccccn2)CC1	62*	0.4	57*	0.4	1.1
CC1CCCCC1NC(=O)CN(C)S(=O)(=O)c1cccc2nsnc12 (centres undefined)	-33	0.5	48	1.3	1.1
